The panel holds about 79,000 compounds, 15% with a hit somewhere; the sample as a whole holds those more often. The source made the active and inactive calls. Cut-off read from the data, not from the text of the source: active = growth inhibition above about 70%; inactive = the rest.
Legend:
[1] = NCI Yeast Anticancer Drug Screen. Data for the rad52 strain (AID 147);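 note: 0% = growth of vehicle-treated control cultures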; conditions: S. cerevisiae rad52 mutant growth inhibition, stronger effect = higher value
In short: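 Here a repair-compromised yeast strain receives each compound; its growth is then quantified and normalised to vehicle-only controls.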

[2] = NCI Yeast Anticancer Drug Screen. Data for the wt1 strain (AID 149);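 note: 0% = growth of vehicle-treated wt1 cultures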; conditions: S. cerevisiae wt1 strain (SPY 50644) growth inhibition, stronger effect = higher value
In short: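 Readout: yeast growth inhibition, normalised to vehicle controls, in the wt1 strain exposed to test compounds.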

[3] = NCI Yeast Anticancer Drug Screen. Data for the rad50EPP+ strain (AID 151);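 note: 0% = growth of vehicle-treated control cultures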; conditions: S. cerevisiae rad50 mutant strain, stronger effect = higher value
In short: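 Read-out is yeast growth inhibition relative to vehicle; cells used were the rad50EPP+ strain.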

[4] = NCI Yeast Anticancer Drug Screen. Data for the mgt1 strain (AID 153); conditions: S. cerevisiae mgt1 mutant growth inhibition, stronger effect = higher value
In short: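 Measured: inhibition of mgt1 yeast growth by compound, normalized to vehicle-treated cultures.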

[5] = NCI Yeast Anticancer Drug Screen. Data for the rad50 strain (AID 155);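 note: 0% = growth of vehicle-only cultures of the same strain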; conditions: S. cerevisiae rad50 strain growth inhibition, stronger effect = higher value
In short: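 Compounds were tested on a yeast strain with an engineered DNA damage repair alteration; the reported value is growth inhibition normalised to vehicle treatment.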

[6] = NCI Yeast Anticancer Drug Screen. Data for the mec2-1 strain (AID 157); conditions: S. cerevisiae mec2-1 strain, stronger effect = higher value
In short: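 Using mec2-1 yeast: add compound, measure growth, express inhibition versus vehicle-treated cultures.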

[7] = NCI Yeast Anticancer Drug Screen. Data for the rad14 strain (AID 159);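 note: 0% = growth of vehicle-treated control cultures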; conditions: S. cerevisiae rad14 strain growth inhibition, stronger effect = higher value
In short: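 Compound-treated yeast with a defined DNA-repair lesion; growth inhibition normalised to vehicle-treated cultures.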

[8] = NCI Yeast Anticancer Drug Screen. Data for the sgs1 mgt1 strain (AID 161);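 note: 0% = growth of cultures given vehicle only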; conditions: S. cerevisiae sgs1 mgt1 strain, stronger effect = higher value
In short: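 Growth of a repair-deficient yeast mutant was monitored after compound treatment and expressed as inhibition relative to vehicle-treated cultures.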

[9] = NCI Yeast Anticancer Drug Screen. Data for the CLN2oe strain (AID 163);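 note: 0% = growth of vehicle-only control cultures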; conditions: S. cerevisiae CLN2oe strain, stronger effect = higher value
In short: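 Whole-cell yeast growth assay. A strain engineered for altered cell-cycle control received compound, and inhibition relative to vehicle-treated cultures was recorded.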

[10] = NCI Yeast Anticancer Drug Screen. Data for the cln2 rad14 strain (AID 165);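 note: 0% = growth equal to vehicle treated cultures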; conditions: S. cerevisiae cln2 rad14 strain, stronger effect = higher value
In short: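 Yeast strain cln2 rad14, bearing defects in cell cycle control and DNA repair, serves as the test system; values reflect growth inhibition compared with vehicle.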

[11] = NCI Yeast Anticancer Drug Screen. Data for the bub3 strain (AID 167); conditions: S. cerevisiae bub3 mutant strain, stronger effect = higher value
In short: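 Growth of a checkpoint-deficient yeast mutant is measured after compound exposure. Values represent inhibition relative to vehicle.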

[12] = NCI Yeast Anticancer Drug Screen. Data for the wt2 strain (AID 169);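 note: 0% = growth of vehicle-treated yeast cultures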; conditions: S. cerevisiae wt2 strain growth inhibition, stronger effect = higher value
In short: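 Treated yeast vs. vehicle-treated yeast: growth inhibition determined.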

[13] = NCI Yeast Anticancer Drug Screen. Data for the mlh1 strain (AID 171);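 note: 0% = growth of vehicle-treated control cultures of the same strain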; conditions: S. cerevisiae mlh1 strain growth inhibition, stronger effect = higher value
In short: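 A yeast strain with a defined genetic lesion serves as the test organism. Cultures receive compound or vehicle, and growth is measured.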

[14] = NCI Yeast Anticancer Drug Screen. Data for the sgs1 strain (AID 173);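 note: 0% = growth of vehicle-only control cultures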; conditions: S. cerevisiae sgs1 mutant, stronger effect = higher value
In short: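 A genetically defined yeast mutant is incubated with the test compound, and its growth is compared to that of the same strain given vehicle.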

[15] = NCI Yeast Anticancer Drug Screen. Data for the mlh1 rad18 strain (AID 175); conditions: S. cerevisiae mlh1 rad18 strain growth inhibition, stronger effect = higher value
In short: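 Steps: expose repair-defective yeast to compound; measure growth; express inhibition against vehicle-treated controls.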

[16] = NCI Yeast Anticancer Drug Screen. Data for the rad18 strain (AID 177); conditions: S. cerevisiae rad18 mutant growth inhibition, stronger effect = higher value
In short: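 Measured value is growth inhibition of a yeast strain bearing a DNA repair alteration, referenced to vehicle-treated cells.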

[17] = at 5.0 µM (retest, dose inferred, filed as 0.5)
[18] = at 50.0 µM (retest, dose inferred, filed as 5.0)

Measured: growth inhibition

COc1ccc(C(C)c2cc3c(cc2OCC(C)=O)OCO3)cc1 (stereo unspecified)
active: [1]; at 100.0 µM 73% | [5]; at 100.0 µM 84% | [6]; at 100.0 µM 73% | [9]; at 100.0 µM 76% | [11]; at 100.0 µM 86% | [12]; at 100.0 µM 75% | [13]; at 100.0 µM 76% | [14]; at 100.0 µM 77% | [16]; at 100.0 µM 84%
inactive: [1]; at 1.2 µM -3% | [1]; at 3.7 µM 0% | [1]; at 11.0 µM 1% | [1]; at 33.0 µM -1% | [2]; at 1.2 µM -2% | [2]; at 3.7 µM -3% | [2]; at 11.0 µM -5% | [2]; at 33.0 µM -8% | [2]; at 100.0 µM 49% | [3]; at 1.2 µM -3% | [3]; at 3.7 µM 1% | [3]; at 11.0 µM 3% | [3]; at 33.0 µM 12% | [3]; at 100.0 µM 11% | [4]; at 1.2 µM -3% | [4]; at 3.7 µM -2% | [4]; at 11.0 µM -4% | [4]; at 33.0 µM -7% | [4]; at 100.0 µM 42% | [5]; at 1.2 µM 2% | [5]; at 3.7 µM 45% | [5]; [17] 1% | [5]; at 11.0 µM 26% | [5]; at 33.0 µM 9% | [5]; [18] 14% | [5]; at 50.0 µM -11.3% | [6]; at 1.2 µM -3% | [6]; at 3.7 µM -1% | [6]; [17] -5% | [6]; at 11.0 µM 0% | [6]; at 33.0 µM -4% | [6]; [18] 7% | [6]; at 50.0 µM -15.1% | [7]; at 1.2 µM -2% | [7]; at 3.7 µM -3% | [7]; at 11.0 µM -3% | [7]; at 33.0 µM 1% | [7]; at 100.0 µM 38% | [8]; [17] -4% | [8]; [18] 35% | [8]; at 50.0 µM 9.55% | [9]; at 1.2 µM -4% | [9]; at 3.7 µM -3% | [9]; at 11.0 µM -2% | [9]; at 33.0 µM -10% | [10]; [17] -6% | [10]; [18] 9% | [10]; at 50.0 µM -48.7% | [11]; at 1.2 µM 2% | [11]; at 3.7 µM 8% | [11]; [17] 5% | [11]; at 11.0 µM 17% | [11]; at 33.0 µM 40% | [11]; [18] 66% | [11]; at 50.0 µM -26.4% | [12]; at 1.2 µM -3% | [12]; at 3.7 µM 4% | [12]; at 11.0 µM -5% | [12]; at 33.0 µM -6% | [13]; at 1.2 µM -3% | [13]; at 3.7 µM -4% | [13]; at 11.0 µM -4% | [13]; at 33.0 µM -3% | [14]; at 1.2 µM -3% | [14]; at 3.7 µM -2% | [14]; at 11.0 µM -1% | [14]; at 33.0 µM -4% | [15]; [17] -5% | [15]; [18] 45% | [15]; at 50.0 µM 11.4% | [16]; at 1.2 µM -2% | [16]; at 3.7 µM 2% | [16]; at 11.0 µM 6% | [16]; at 33.0 µM 11%

O=NC1c2cccc3cccc(c23)C1N=O (stereo unspecified)
inactive: [1]; at 1.2 µM 14% | [1]; at 3.7 µM 33% | [2]; at 1.2 µM 3% | [2]; at 3.7 µM 3% | [2]; at 11.0 µM 20% | [2]; at 33.0 µM 38% | [2]; at 100.0 µM 69% | [3]; at 1.2 µM 11% | [3]; at 3.7 µM 41% | [4]; at 1.2 µM 4% | [4]; at 3.7 µM 12% | [4]; at 11.0 µM 47% | [5]; at 1.2 µM 19% | [5]; at 3.7 µM 49% | [5]; [17] 17% | [6]; at 1.2 µM -2% | [6]; at 3.7 µM 0% | [6]; [17] 13% | [6]; at 11.0 µM -1% | [6]; at 33.0 µM 31% | [6]; at 100.0 µM 45% | [7]; at 1.2 µM 4% | [7]; at 3.7 µM 25% | [7]; at 11.0 µM 40% | [8]; [17] 30% | [9]; at 1.2 µM 4% | [9]; at 3.7 µM 8% | [9]; at 11.0 µM 24% | [9]; at 33.0 µM 43% | [9]; at 100.0 µM 54% | [10]; [17] 6% | [11]; at 1.2 µM -10% | [11]; at 3.7 µM -20% | [11]; [17] -3% | [11]; at 11.0 µM 16% | [11]; at 33.0 µM 27% | [11]; at 100.0 µM 44% | [12]; at 1.2 µM 2% | [12]; at 3.7 µM 9% | [12]; at 11.0 µM 36% | [13]; at 1.2 µM 2% | [13]; at 3.7 µM 13% | [13]; at 11.0 µM 40% | [14]; at 1.2 µM 7% | [14]; at 3.7 µM 23% | [14]; at 11.0 µM 58% | [15]; [17] 48% | [16]; at 1.2 µM 22%
active: [1]; at 11.0 µM 75% | [1]; at 33.0 µM 90% | [1]; at 100.0 µM 94% | [3]; at 11.0 µM 81% | [3]; at 33.0 µM 92% | [3]; at 100.0 µM 93% | [4]; at 33.0 µM 86% | [4]; at 100.0 µM 94% | [5]; at 11.0 µM 84% | [5]; at 33.0 µM 93% | [5]; [18] 96% | [5]; at 50.0 µM 97% | [5]; at 100.0 µM 94% | [6]; [18] 94% | [6]; at 50.0 µM 94.3% | [7]; at 33.0 µM 92% | [7]; at 100.0 µM 97% | [8]; [18] 97% | [8]; at 50.0 µM 97.3% | [10]; [18] 92% | [10]; at 50.0 µM 80.5% | [11]; [18] 95% | [11]; at 50.0 µM 89% | [12]; at 33.0 µM 77% | [12]; at 100.0 µM 94% | [13]; at 33.0 µM 88% | [13]; at 100.0 µM 94% | [14]; at 33.0 µM 89% | [14]; at 100.0 µM 95% | [15]; [18] 98% | [15]; at 50.0 µM 97.3% | [16]; at 3.7 µM 70% | [16]; at 11.0 µM 94% | [16]; at 33.0 µM 95% | [16]; at 100.0 µM 95%
